# Reference: paper PMC4336329 (PLoS ONE, 2015)
# The whole screen tested about 310,000 compounds, of which about 14,000 (4.5%) showed an effect of 50% or more. Effects have a minus sign here. Shown is part of a subset that was picked to be rich in strong results.
# Molecular target: human ether-à-go-go-related gene (hERG) potassium channel (human, UniProt Q12809)
# Experiment: primary screen, population patch clamp on CHO cells stably expressing hERG; higher = less effect of the substance
# 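Note: peak tail current of the secondary pulse compared with the same well before compound.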
# Sequence of human ether-à-go-go-related gene (hERG) potassium channel (Q12809 whole entry, looked up): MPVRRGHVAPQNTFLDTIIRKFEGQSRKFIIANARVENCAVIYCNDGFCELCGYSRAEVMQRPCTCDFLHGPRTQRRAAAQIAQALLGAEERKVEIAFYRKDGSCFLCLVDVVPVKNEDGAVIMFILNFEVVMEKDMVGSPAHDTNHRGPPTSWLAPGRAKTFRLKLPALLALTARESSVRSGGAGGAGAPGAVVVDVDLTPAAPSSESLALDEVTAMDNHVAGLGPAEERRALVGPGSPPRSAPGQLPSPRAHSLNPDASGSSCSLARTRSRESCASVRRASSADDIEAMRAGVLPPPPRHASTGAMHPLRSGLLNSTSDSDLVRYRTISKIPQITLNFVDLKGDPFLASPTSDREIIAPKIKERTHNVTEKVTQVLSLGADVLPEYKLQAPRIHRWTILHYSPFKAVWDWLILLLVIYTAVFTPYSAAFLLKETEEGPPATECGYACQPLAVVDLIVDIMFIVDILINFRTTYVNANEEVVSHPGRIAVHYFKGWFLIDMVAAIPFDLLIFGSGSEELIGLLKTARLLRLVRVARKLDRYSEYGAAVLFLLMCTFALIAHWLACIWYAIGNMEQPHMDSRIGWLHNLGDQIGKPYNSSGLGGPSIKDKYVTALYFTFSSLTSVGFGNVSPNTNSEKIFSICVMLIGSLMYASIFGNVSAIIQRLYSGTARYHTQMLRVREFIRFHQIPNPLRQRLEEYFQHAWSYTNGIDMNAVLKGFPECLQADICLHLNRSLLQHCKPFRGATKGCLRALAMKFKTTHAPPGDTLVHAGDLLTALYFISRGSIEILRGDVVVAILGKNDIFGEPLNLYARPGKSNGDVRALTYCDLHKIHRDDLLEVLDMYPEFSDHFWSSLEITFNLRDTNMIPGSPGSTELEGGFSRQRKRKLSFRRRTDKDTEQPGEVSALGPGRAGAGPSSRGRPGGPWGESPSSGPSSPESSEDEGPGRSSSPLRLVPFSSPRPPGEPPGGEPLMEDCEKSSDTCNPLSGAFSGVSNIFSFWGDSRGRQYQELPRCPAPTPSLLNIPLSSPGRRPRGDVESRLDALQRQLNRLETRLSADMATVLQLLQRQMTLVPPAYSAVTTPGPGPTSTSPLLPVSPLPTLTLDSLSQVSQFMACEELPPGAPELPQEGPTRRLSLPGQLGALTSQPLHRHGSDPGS
row,Compound,"hERG current change (%, negative = inhibition) at 10uM [%]"
1,COc1cnn(-c2ccccc2)c(=O)c1SCc1ccc(Cl)c(Cl)c1,-21.1
2,CC1N=C2c3ccccc3N=C(SCc3cc(=O)n4cc(Cl)ccc4n3)N2C1=O (centres unmarked),-63.6
3,O=C(NNC(=O)c1ccco1)c1cccc(Br)c1,0.684
4,CCN(CC)CCn1c2c(c(SCC(=O)Nc3nc4ccccc4s3)nc1=O)CCC2,-58.3
5,COc1ccc(/C=N/NC(=O)CCC(=O)Nc2ccc(Br)cc2)c(OC)c1,5.6
6,CCN(CC)C(=O)CSc1nc2ccsc2c(=O)n1CCCC(=O)NCCc1ccc(S(N)(=O)=O)cc1,24.7
7,COC(=O)C1=C(c2ccc(S(C)(=O)=O)cc2)C[C@@H]2CC[C@H]1N2C(=O)NCCNC(C)=O,14.6
8,O=C(NCCCN1CCOCC1)C1CCN(S(=O)(=O)c2cccc(C(F)(F)F)c2)CC1,-9.45
9,CCC(=O)c1ccc(OCC(=O)NCC2(N3CCCCC3)CCCCC2)cc1,-51.5
10,CCOC(=O)C1=C(SCC(=O)Nc2ccccc2)NC(=O)C(C#N)C12CCCCC2 (centres unmarked),-5.43
11,S=C(Nc1ccc(Oc2ccc(NC(=S)NC3CCCCC3)cc2)cc1)NC1CCCCC1,17.6
12,O=C(NC1CCS(=O)(=O)C1)c1ccc(S(=O)(=O)N2CCCC2)cc1 (centres unmarked),9.83
13,CCOC(=O)c1nc(C)n(-c2cc(Cl)cc(Cl)c2)n1,-17.5
14,Cc1ccc(S(=O)(=O)/C(C#N)=C/c2c(N3CCN(C)CC3)nc3c(C)cccn3c2=O)cc1,-67.5
15,O=C(CCC1CCCN(Cc2ccc3c(c2)CCO3)C1)NCc1ccc(F)c(F)c1 (centres unmarked),-63.7
16,COCCNC(=O)c1ccc(CSCc2cccc(Cl)c2)o1,-7.69
17,COc1ccc(/C=C/C(=O)Nc2ccc(C)cc2)cc1S(=O)(=O)N1CCOCC1,-32.6
18,O=c1ccc2cc(S(=O)(=O)N3CCOCC3)ccc2o1,4.83
19,C/C(=N/NC(=O)CN1CCN(Cc2ccccc2)CC1)c1ccc([N+](=O)[O-])cc1,-76.5
20,O=C(Cc1ccc(S(=O)(=O)N2CCCC2)s1)NC1CCCCCC1,-31.4
21,COc1ccc(S(=O)(=O)N2CCCN(Cc3cccc(F)c3)CC2)cc1,-44.6
22,Cc1nc2ccccc2n1CC(O)COc1ccc(Br)cc1 (centres unmarked),-49.9
23,Clc1cccc(CN2CCc3c([nH]c4ccccc34)C2)c1Cl,-8.21
24,CCN(CC)CC(=O)N1CCCC(N2CCN(c3cccc(C(F)(F)F)c3)CC2)C1 (centres unmarked),-10.5

row,Compound,"hERG current change (%, negative = inhibition) at 10uM [%]"
1,COC(=O)C1=C(C)N(Cc2cccnc2)C(=O)/C1=C\c1cccs1,-89
2,COc1cccc(N2CCN(C(=O)CN(C)S(=O)(=O)c3ccc4c(c3)c(=O)n(C)c(=O)n4C)CC2)c1,-10.8
3,Cc1cc(C)cc(NC(=O)C2CCN(c3nc(C)cc(C)n3)CC2)c1,-3.58
4,Cc1ccc(CN2CCN(Cc3cnc(N4CCOCC4)s3)CC2CCO)cc1 (centres unmarked),-46.7
5,CCC1=C([N+](=O)[O-])C(c2ccc3c(c2)OCO3)NC(=O)N1 (centres unmarked),16
6,CCOC(=O)c1c(NC(=O)CSc2nnc(-c3cccc(C)c3)n2CC)sc(C(C)=O)c1C,-18.9
7,CC(=O)c1sc(NC(=O)CSCc2c(C)noc2C)nc1-c1ccccc1,-27.4
8,S=c1[nH]nc(COc2ccc(Cl)cc2Cl)n1-c1ccccc1,19.1
9,Cn1c(=O)c2c(nc(-n3ccnc3)n2Cc2ccc([N+](=O)[O-])cc2)n(C)c1=O,-43.7
10,Cc1cccc(NC(=O)CC2c3ccccc3Oc3ccccc32)c1,18
11,CC1CCCN(CCCNC(=O)c2ccc(CS(=O)(=O)c3c(Cl)cccc3Cl)o2)C1 (centres unmarked),-44.8
12,COc1ccccc1N1CCN(C(=O)c2c(-c3c(Cl)cccc3Cl)noc2C)CC1,2.17
13,O=C1c2ccccc2-c2c1cccc2C(=O)N1CCCCCC1,0.506
14,O=C(Nc1cccc(Cl)c1)N1CCOCC1,20
15,Cc1c(C(c2cccc([N+](=O)[O-])c2O)c2c(C)n(C)n(-c3ccccc3)c2=O)c(=O)n(-c2ccccc2)n1C,-2.28
16,O=C(c1cc(Cl)nc2ccccc12)N1CCN(Cc2ccc3c(c2)OCO3)CC1,-37.9
17,O=C(NCc1ccccc1)C(C(=O)c1ccc(F)cc1)n1ccccc1=O (centres unmarked),-0.0984
18,Cc1ccc(Sc2nc(-c3ccccc3)nnc2C(F)(F)F)cc1,11.7
19,CCSc1nc2ccccc2n1Cc1cccc([N+](=O)[O-])c1,-69.7
20,O=C(CN1CCN(S(=O)(=O)c2cc(Cl)ccc2Cl)CC1)Nc1ccc2c(c1)OCCO2,-23.2
21,COC(=O)c1cc(C(=O)c2ccc(Cl)cc2Cl)cn1C,-16.4
22,O=C(c1cccc(Cl)c1)N1CCC(c2nc3ccccc3[nH]2)CC1,-38.2
23,CC1(C)Cc2c(cnn2-c2ccc(F)cc2)C(NC(=O)c2ccoc2)C1 (centres unmarked),-89.1
24,COc1ccc(C(CNCC(=O)Nc2ccccc2F)N(C)C)cc1.O=C(O)C(=O)O (centres unmarked),-35.1

row,Compound,"hERG current change (%, negative = inhibition) at 10uM [%]"
1,CC(=O)N1CCC(=O)N(C(C)C)c2ccccc21,3.9
2,CCOC(=O)C1(CCc2ccccc2)CCN(C(=O)CN2C(=O)CSC2=O)CC1,-23.3
3,Cc1ccc(C)c(N2CCN(CCCNC(=O)Cn3c(=O)c4cccn4c4cccnc43)CC2)c1,-59.6
4,CNC(=O)NC(=O)CSc1nnc(-c2ccco2)n1Cc1ccccc1,-8.53
5,Nc1ncnc2c1ncn2C1OC(CO)C(O)C1O (centres unmarked),35.7
6,Cc1ccc(CN2CCC(c3cc(-c4cccs4)n[nH]3)CC2)cc1,-82.1
7,CCCNc1c(NS(=O)(=O)c2c(F)c(F)c(F)c(F)c2F)c(=O)oc2ccccc12,-7.27
8,O=C(CCCC(=O)N(CC(=O)NC1CCCC1)Cc1ccc2c(c1)OCO2)Nc1ccccn1,-26.5
9,O=C(COC(=O)c1ccc([N+](=O)[O-])o1)Nc1cccc(S(=O)(=O)N2CCCCC2)c1,-56.6
10,O=C(CN1C(=O)NC2(CCCCCC2)C1=O)Nc1ccc2c(c1)CCC2,-5.72
11,Cc1ccc(C)c2[nH]c(=O)c(CN(CC3CCCO3)C(=O)NC3CCCCC3)cc12 (centres unmarked),-2.81
12,O=C(CCNS(=O)(=O)c1cccc2nonc12)N1CCN(c2cccc(Cl)c2)CC1,-50.6
13,Cc1ccc(-n2c3c(cc(C(=O)NCc4ccco4)c2=O)C(=O)CCC3)cc1,-53.8
14,COc1ccc(CNCc2c(C(=O)N(C)C)nc3ccc(Cl)cn23)c(OC)c1,-11.1
15,CC(=O)c1cn(Cc2ccc(C#N)cc2)c2ccccc12,-19.9
16,Cc1ccc(-c2nnn(CC(=O)N(c3ccccc3F)C(CC(C)C)C(=O)NCC3CCCO3)n2)cc1 (centres unmarked),-13
17,O=C(c1ccc2c3c(cccc13)CC2)C1CCCN(C(=O)c2cccnc2)C1 (centres unmarked),-19.4
18,CC(C)c1ccc(N(C(=O)c2csnn2)C(C(=O)NC2CCCC2)c2ccncc2)cc1 (centres unmarked),-57.8
19,COc1ccccc1CNC(=O)CCc1cn(C)c2ccccc12,-2.68
20,O=C(NCc1ccco1)C1CC(c2ccc(Cl)cc2)=NO1 (centres unmarked),1.47
21,Cn1c(=O)c2cn(-c3ccc4c(c3)OCCO4)cc2n(C)c1=O,11.3
22,COc1ccc(Cc2c(O)[nH]c(=S)[nH]c2=O)cc1,13.8
23,CCOC(=O)CCCn1nc(C)n2c(cc3sccc32)c1=O,-21.6
24,Cc1ccc2nc(C)cc(Nc3ccc4c(c3)OCCO4)c2c1.Cl,-58.2

row,Compound,"hERG current change (%, negative = inhibition) at 10uM [%]"
1,O=C(O)C(=O)O.O=C(c1ccccc1F)N1CCN(Cc2ccc3c(c2)OCO3)CC1,6.48
2,COc1cc(OC)c2c(C)cc(=O)oc2c1C(CCN1CCOCC1)c1ccc2c(c1)OCO2 (centres unmarked),-68.4
3,CC(=O)SC(C)CC(=O)Nc1ccccc1 (centres unmarked),7.33
4,Cc1cc(C)c2cc(C(=O)Nc3ccc4c(c3)OCO4)[nH]c2c1,16.2
5,O=[N+]([O-])c1ccc(NC(=S)N2CCN(S(=O)(=O)c3ccccc3)CC2)cc1,-24.6
6,Cn1nc(C(=O)OCC(=O)NCCc2ccccc2)c2ccccc2c1=O,2.9
7,COCCCNc1nc2c(-c3cccc(C(F)(F)F)c3)nnn2c2ccccc12,-1.31
8,CC1CCCN(S(=O)(=O)c2ccc3c(c2)c(=O)nc2ccc(Cl)cn23)C1 (centres unmarked),-10.5
9,Clc1cccc(-c2nc(NCCCN3CCOCC3)c3ccccc3n2)c1,-10.1
10,Cc1cc(C(N)=O)c2cc(Br)ccc2n1,1.34
11,C[C@]12C[C@H](O)[C@H]3[C@@H](CCC4=CC(=O)CC[C@@]43C)[C@@H]1CC[C@@H]2C(=O)CO,0.529
12,COCCNC(=S)N1CCC(c2nc(-c3ccc(N(C)C)cc3)no2)CC1,-12.9
13,COc1ccccc1N1C(=O)CC(N2CCN(c3ccc([N+](=O)[O-])cc3)CC2)C1=O (centres unmarked),-68.6
14,CCOc1ccccc1CN1CCC(O)CC1,12.1
15,Cc1ccc2[nH]c(=O)c(CN(CCCN(C)C)C(=S)NCCc3ccccc3)cc2c1,-42
16,COc1ccc(OC)c(-c2nc(C(=O)NCC3CCCO3)cc3c2[nH]c2ccccc23)c1 (centres unmarked),-59.1
17,CCS(=O)(=O)N1CCN(C2Cc3ccccc3C2)CC1.O=C(O)C(=O)O,3.3
18,O=C(O)CCCC(=O)Nc1ccc(Oc2cccc(C(F)(F)F)c2)nc1,19.4
19,O=C(O)c1cc([N+](=O)[O-])ccc1C(=O)Nc1ccccc1,12.7
20,COc1cc(CN2CCCC(C(=O)c3ccc(C(C)(C)C)cc3)C2)cc(OC)c1O (centres unmarked),-47.3
21,CCOC(=O)C1=C(C)Nc2ncnn2C1/C=C/c1ccccc1 (centres unmarked),-2.68
22,O=C(Nc1ccccc1)c1cc2ccccc2o1,-7.55
23,O=C(COc1ccc(Br)cc1Br)NC(=O)NC1CCCC1,22.3
